Source: PubChem
ROMK primary: modulators of human ROMK potassium channel; P48048; Tet-inducible ROMK, thallium flux fluorescence; actives lie on both sides; B-score at 10 µM; 130,000 tested, 2% active; AID 1918;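 active = signal ratio slope over the read window, or its plate-corrected B-score, at least 3 SD from the plate mean, either direction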;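 also: B-score of the F/F0 ratio slope over 7 to 12 s after thallium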
KCC2 mod: modulates chloride dependent transport by human KCC2. AID 1456. KCC2 cells, thallium flux FluoZin-2 fluorescence. Q9H2X9. B-score of Tl+ flux slope (higher = more flux/activation; lower = inhibition) at 10 µM. 190,000 tested, 2.2% active;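 active = thallium flux slope and its plate-corrected score both differing from the plate sample mean at a set confidence after two filtering rounds, in either direction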;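 also: slope of fluorescence scaled to starting intensity during 10 to 20 s after thallium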
Target sequence (Q9H2X9 whole entry, looked up): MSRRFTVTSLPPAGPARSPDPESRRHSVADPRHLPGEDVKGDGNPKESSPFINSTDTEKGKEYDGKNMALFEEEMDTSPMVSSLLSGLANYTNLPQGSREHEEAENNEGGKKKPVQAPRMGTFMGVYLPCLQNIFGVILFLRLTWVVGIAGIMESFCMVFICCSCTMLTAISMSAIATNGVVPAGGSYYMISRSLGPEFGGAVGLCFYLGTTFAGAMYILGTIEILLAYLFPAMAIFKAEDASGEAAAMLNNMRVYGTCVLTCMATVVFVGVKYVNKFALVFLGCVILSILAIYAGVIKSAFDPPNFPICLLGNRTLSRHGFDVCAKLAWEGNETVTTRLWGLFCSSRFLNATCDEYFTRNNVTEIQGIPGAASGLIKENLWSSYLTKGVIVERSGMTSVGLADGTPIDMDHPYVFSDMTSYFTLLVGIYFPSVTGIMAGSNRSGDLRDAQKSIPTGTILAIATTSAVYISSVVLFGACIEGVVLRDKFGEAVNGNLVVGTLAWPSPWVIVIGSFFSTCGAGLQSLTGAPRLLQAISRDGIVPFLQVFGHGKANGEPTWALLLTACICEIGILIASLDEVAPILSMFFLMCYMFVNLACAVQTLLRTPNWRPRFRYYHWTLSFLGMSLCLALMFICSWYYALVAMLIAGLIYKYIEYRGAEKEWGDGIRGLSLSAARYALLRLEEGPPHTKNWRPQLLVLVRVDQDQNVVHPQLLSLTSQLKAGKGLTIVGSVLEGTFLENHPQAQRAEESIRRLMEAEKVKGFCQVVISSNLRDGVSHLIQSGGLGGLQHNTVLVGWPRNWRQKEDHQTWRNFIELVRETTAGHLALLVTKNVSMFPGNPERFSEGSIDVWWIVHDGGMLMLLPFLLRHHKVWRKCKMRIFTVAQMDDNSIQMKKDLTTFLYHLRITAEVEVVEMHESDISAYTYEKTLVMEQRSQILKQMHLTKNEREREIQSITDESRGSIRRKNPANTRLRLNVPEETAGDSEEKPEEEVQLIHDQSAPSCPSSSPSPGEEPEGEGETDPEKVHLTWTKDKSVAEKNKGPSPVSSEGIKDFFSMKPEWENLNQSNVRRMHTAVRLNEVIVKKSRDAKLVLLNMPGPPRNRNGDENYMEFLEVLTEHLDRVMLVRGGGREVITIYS
INS promoter inh: TRM-6 insulin promoter activity inhibition. TRM-6 cells (human fetal islet line), insulin promoter-eGFP reporter, imaging; reporter expression induced with tamoxifen. inhibition, % at 2 µM. 130,000 tested, 0.9% active. AID 1273;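 active = inhibition above the mean plus 3 SD, with well images judged a real hit on visual review, cut at about 60% in these data, passing the limit was not always enough; inconclusive = inhibition over the cutoff but images rejected on review; inactive = inhibition not above the cutoff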
WT yeast gro inh: growth inhibition of WT yeast, mitochondrial fusion screen; mitochondrial fusion phenotypic screen, WT strain; inhibition, % at 10 µM; 190,000 tested, 2.1% active; AID 1362; in the data active = inhibition above about 58%; tested in S. cerevisiae
L major viab: inhibitors of Leishmania major promastigote growth. 200,000 tested, 9% active. Leishmania major promastigotes, resazurin fluorescence viability. AID 1063. inhibition, % at 10 µM; in the data active = inhibition above about 50%;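 also: promastigotes grown with compound for 44 hours at 28 °C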
Insulin prom up: MIN6 insulin promoter up-regulation | MIN6 insulin promoter-GFP reporter, high-content imaging; stronger effect = higher value | z-score at 5 µM | 190,000 tested, 0.3% active | AID 1625;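 active = z-score above 3 at 5 µM with at least 500 cells counted in the well; inconclusive = wells under 500 cells, flagged as cytotoxic or low count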
KCC2 secondary: KCC2 (human) modulation, secondary assay; HEK293-KCC2, thallium flux, FluoZin2 fluorescence; stronger effect = higher value; AID 1713; shares compounds with KCC2 mod; normalised thallium flux (F/F0 slope) at 10 µM; 3,700 tested, 15% active;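 active = thallium flux slope above the same plate's solvent-only control mean plus 3 SD; inconclusive = the two replicate wells disagree; inactive = no significant difference from solvent-only control wells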
KCC2 bumet counter: bumetanide-insensitive thallium flux in KCC2 cells with ouabain, counter-screen; 3,700 tested, 49% active; shares compounds with KCC2 mod; HEK293-KCC2 + bumetanide/ouabain, thallium flux FluoZin2; stronger effect = higher value; AID 1714; normalized thallium flux at 10 µM;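 active = thallium entry rate above the same plate's blocked-transporter control wells by more than 3 SD; inconclusive = the two repeat wells disagree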;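 also: raw slope of fluorescence over initial fluorescence between 10 and 20 s after thallium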
KCC2 sec2: KCC2 (human) modulation, second secondary assay. shares compounds with KCC2 mod. HEK293-KCC2, thallium flux FluoZin2 fluorescence; actives lie on both sides; F/F0 rise rate, 10–20 s post-thallium. normalized thallium flux at 10 µM. 3,700 tested, 23% active;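 active = thallium flux slope more than 3 SD above or below the plate's solvent-only control mean, mostly below; inconclusive = the two repeat wells disagreed; inactive = no significant shift from solvent-only controls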;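 also: raw slope with 0.1% DMSO as baseline and bumetanide as block control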
HEK counter1: acts in parental HEK cells, KCC2 counter-screen | shares compounds with KCC2 mod | HEK293 parental cells, thallium flux FluoZin2, ouabain; baseline-ratio fluorescence slope, 10–20 s after thallium | thallium flux rate (normalised fluorescence) at 10 µM | 3,700 tested, 46% active;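 active = thallium flux rate significantly above the same plate's solvent-only control wells, beyond their mean plus 3 SD; inconclusive = the two replicate wells gave conflicting results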
KCC2 retest ouab: confirmation of human KCC2 modulators with ouabain | shares compounds with KCC2 mod | HEK293-KCC2, thallium flux FluoZin2 fluorescence; bidirectional: low = inhibitor, high = activator | raw Tl+ flux slope (below DMSO = inhibition, above = activation) at 10 µM | 3,700 tested, 48% active;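 active = thallium flux slope beyond 3 SD from same-plate DMSO control mean in most replicates, usually higher, sometimes lower; inconclusive = repeat tests gave conflicting results; inactive = no significant difference from controls in most replicates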;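 also: slope of initial-normalized fluorescence between seconds 10 and 20 after thallium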
HEK293 Tl flux2: counter-screen for KCC2 modulators: effect in parental HEK293 cells | thallium flux slope at 10 µM | 3,700 tested, 33% active | thallium flux FluoZin-2 fluorescence slope | AID 1718 | shares compounds with KCC2 mod;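 active = thallium flux slope above the same plate's solvent-control mean plus 3 SD in both duplicate wells; inconclusive = duplicate wells that disagreed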;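 also: run without ouabain in cells lacking the KCC2 cotransporter; slope of fluorescence scaled to its starting value between 10 and 20 s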
Starred values were filed as active, the others as inactive. A selection: hits, their analogues and other compounds. The true share with any hit is near 12%.

How did NNc1nc2sc3c(c2c(=O)n1Cc1ccccc1)CCC3 do in these assays?
ROMK primary: -1.1; KCC2 mod: 4.1*; Insulin prom up: 0.12; KCC2 secondary: 0.012; KCC2 bumet counter: 0.017*; KCC2 sec2: 0.037; HEK counter1: inconclusive; KCC2 retest ouab: inconclusive; HEK293 Tl flux2: 0.012

Results for Cc1ccc(NC(=O)c2ccccc2NS(=O)(=O)c2ccc(Cl)s2)cc1 ?
ROMK primary: 0.002; KCC2 mod: -3.7*; INS promoter inh: 50; WT yeast gro inh: 82*; L major viab: 53*; Insulin prom up: -0.14; KCC2 secondary: 0.0071; KCC2 bumet counter: inconclusive; KCC2 sec2: 0.022*; HEK counter1: 0.0072; KCC2 retest ouab: inconclusive; HEK293 Tl flux2: 0.01

Results for CNC(=O)C1CC(=O)N(Cc2ccccc2)C(=Nc2ccc(OC)cc2)S1 (stereo not given) ?
ROMK primary: 0.16; INS promoter inh: -54; WT yeast gro inh: 42; L major viab: 1; Insulin prom up: 0.16; KCC2 secondary: inconclusive; KCC2 bumet counter: 0.0045; KCC2 sec2: 0.029; HEK counter1: 0.0075; KCC2 retest ouab: 0.019; HEK293 Tl flux2: 0.01

How did Cc1nn(C2CCCO2)c(=O)nc1N (stereo not given) do in these assays?
ROMK primary: -1.3; KCC2 mod: 0.13; WT yeast gro inh: -8; L major viab: 2; Insulin prom up: 0.73

How did c1cncc(-c2noc(C34CC5CC(CC(C5)C3)C4)n2)c1 do in these assays?
ROMK primary: -0.47; INS promoter inh: 29; WT yeast gro inh: 13; L major viab: 14; Insulin prom up: -0.08

How did O=C1CSC(=Nc2ccccc2)N1 do in these assays?
ROMK primary: 1.1; KCC2 mod: 5.7*; WT yeast gro inh: 11; L major viab: -8; Insulin prom up: 0.53; KCC2 secondary: 0.0079; KCC2 bumet counter: inconclusive; KCC2 sec2: 0.033; HEK counter1: 0.008; KCC2 retest ouab: 0.022; HEK293 Tl flux2: inconclusive

How did CCN(CC)C(=O)C1CCCN(Cc2cccc(Oc3ccccc3)c2)C1 (stereo not given) do in these assays?
ROMK primary: -0.77; KCC2 mod: -0.59; Insulin prom up: -0.07

Results for CC(C)(C)c1cc(C(=O)NNC(=O)c2ccc(Cl)cc2)no1 ?
KCC2 mod: 94*; KCC2 secondary: 0.037*; KCC2 bumet counter: 0.1*; KCC2 sec2: 0.05*; HEK counter1: 0.057*; KCC2 retest ouab: inconclusive; HEK293 Tl flux2: 0.026*

Results for Cc1c(Cl)cccc1Nc1ccccc1C(=O)O ?
ROMK primary: 0.22; KCC2 mod: 4.6*; INS promoter inh: 7; WT yeast gro inh: -14; L major viab: 2; Insulin prom up: 0.1; KCC2 secondary: inconclusive; KCC2 bumet counter: 0.024*; KCC2 sec2: 0.032; HEK counter1: 0.013*; KCC2 retest ouab: inconclusive; HEK293 Tl flux2: 0.011

Results for O=C(/C=C/c1ccccc1)N1CCC(Cc2ccccc2)CC1 ?
INS promoter inh: 57; WT yeast gro inh: 3; L major viab: -4; Insulin prom up: -0.25; KCC2 secondary: 0.0068; KCC2 bumet counter: 0.006; KCC2 sec2: 0.027; HEK counter1: 0.0068; KCC2 retest ouab: 0.014*; HEK293 Tl flux2: 0.01

How did CC(C)OC(=O)CSc1nnc(CNc2ccc(Cl)cc2)n1Cc1ccccc1 do in these assays?
INS promoter inh: 68; WT yeast gro inh: 10; L major viab: 6; Insulin prom up: 0.02

How did O=C(Nc1ccccc1)c1ccc(N2CCN(c3ccccn3)CC2)c(S(=O)(=O)N2CCOCC2)c1 do in these assays?
ROMK primary: -0.93; KCC2 mod: -0.44; INS promoter inh: 17; WT yeast gro inh: -9; L major viab: 35; Insulin prom up: -1.1

What do the screens show for `O=C(CN1C(=O)CNC1=O)Nc1cccc(C(F)(F)F)c1`?
KCC2 mod: -0.52; INS promoter inh: 0; WT yeast gro inh: 6; L major viab: 4

How did Cc1c(C(=O)N2CCC(C)CC2)cccc1[N+](=O)[O-] do in these assays?
ROMK primary: 0.61; KCC2 mod: 0.027; WT yeast gro inh: 5; L major viab: -11; Insulin prom up: -0.5

Results for COc1ccc(NC(=O)c2ccc(COc3ccccc3)o2)cc1 ?
KCC2 mod: -4.4*; INS promoter inh: 5; WT yeast gro inh: -5; L major viab: -4; Insulin prom up: -0.02; KCC2 secondary: 0.0073; KCC2 bumet counter: 0.0048; KCC2 sec2: 0.029; HEK counter1: 0.0064; KCC2 retest ouab: inconclusive; HEK293 Tl flux2: 0.0098

What do the screens show for `CC(C)(C)NCC(O)COc1ccc(Br)cc1` (stereo not given)?
ROMK primary: -0.95; KCC2 mod: 0.74; INS promoter inh: 41; WT yeast gro inh: 2; L major viab: 4; Insulin prom up: 0.69

Results for Cn1nnc(NCc2cc(Br)ccc2OCc2cccs2)n1 ?
INS promoter inh: -48; WT yeast gro inh: -12; L major viab: 89*; Insulin prom up: -0.71; KCC2 secondary: 0.0071; KCC2 bumet counter: 0.0052; KCC2 sec2: 0.026*; HEK counter1: 0.0076; KCC2 retest ouab: inconclusive; HEK293 Tl flux2: 0.01

How did S=C(N=Nc1ccccc1)NNc1ccccc1 do in these assays?
KCC2 mod: 23*; INS promoter inh: 55; WT yeast gro inh: 5; L major viab: -2; KCC2 secondary: 0.008; KCC2 bumet counter: 0.018*; KCC2 sec2: 0.039*; HEK counter1: 0.019*; KCC2 retest ouab: 0.027*; HEK293 Tl flux2: 0.024*

How did CC1CCCCN1S(=O)(=O)c1ccc(S(=O)(=O)N2CCN(c3ccc(F)cc3)CC2)cc1 (stereo not given) do in these assays?
ROMK primary: -0.9; INS promoter inh: 43; WT yeast gro inh: -8; L major viab: 0; Insulin prom up: -1.4
